From PubChem BioAssay (NCI) come the findings set out here.

Assay [1] is described as follows: NCI Yeast Anticancer Drug Screen. Data for the rad50 strain (AID 155).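 Further: 0% = growth of vehicle-only cultures of the same strain.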 The settings on record: S. cerevisiae rad50 strain growth inhibition, stronger effect = higher value. An outline of the steps:
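Readout: growth inhibition relative to vehicle-treated cultures. Compound exposure was carried out in a genetically defined yeast strain deficient in DNA damage repair.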

Assay [2] can be described thus: NCI Yeast Anticancer Drug Screen. Data for the mec2-1 strain (AID 157). The settings on record: S. cerevisiae mec2-1 strain, stronger effect = higher value. An outline of the steps: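 Vehicle-treated cultures served as reference for growth inhibition of compound-exposed mec2-1 yeast.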
The nature of assay [3]: NCI Yeast Anticancer Drug Screen. Data for the sgs1 mgt1 strain (AID 161).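 Further: 0% = growth of cultures given vehicle only.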 The settings on record: S. cerevisiae sgs1 mgt1 strain, stronger effect = higher value. An outline of the steps: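 Test agents were incubated with a DNA-repair-mutant yeast strain. Growth was then read and compared against vehicle-treated controls.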
Assay [4] is described as follows: NCI Yeast Anticancer Drug Screen. Data for the cln2 rad14 strain (AID 165).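 Further: 0% = growth equal to vehicle treated cultures.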 The settings on record: S. cerevisiae cln2 rad14 strain, stronger effect = higher value. The essentials:
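Each compound was tested on cln2 rad14 yeast. Inhibition of growth was calculated against vehicle-exposed controls.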

A short description of assay [5]: NCI Yeast Anticancer Drug Screen. Data for the bub3 strain (AID 167). The settings on record: S. cerevisiae bub3 mutant strain, stronger effect = higher value. The essentials: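 Readout: yeast growth inhibition, expressed relative to vehicle-only wells. The test organism is a mutant strain from a panel with lesions in DNA repair or checkpoint genes.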
The nature of assay [6]: NCI Yeast Anticancer Drug Screen. Data for the mlh1 rad18 strain (AID 175). The settings on record: S. cerevisiae mlh1 rad18 strain growth inhibition, stronger effect = higher value. An outline of the steps:
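Vehicle-treated cultures served as the reference for growth inhibition in a yeast strain carrying DNA damage repair alterations exposed to each compound.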

Setting [7] is: at 5.0 µM (retest, dose inferred, filed as 0.5).
Where [8] appears, read: at 50.0 µM (retest, dose inferred, filed as 5.0).

Compounds without any hit were thinned out: in the full panel of roughly 79,000, 15% have a hit. A number with no mark means an inactive call. Active and inactive are the calls of the source. No stated cut-off is given here; in the data, active means growth inhibition above about 70%; inactive means the rest.

Regarding `CC(C)(C)OC(=O)N(CCCCNC(=O)OCc1ccccc1)CCCNC(=O)OCc1ccccc1`, the growth inhibition in assay [1] (setting [7]) was 9%; in assay [1] (setting [8]), 9%; in assay [1] (at 50.0 µM) it was 23.1%; in assay [2] (setting [7]) it was 7%; in assay [2] (setting [8]) it was -4%; in assay [2] (at 50.0 µM) it was 14.8%. Moreover, the growth inhibition in assay [3] (setting [7]) is -19%; in assay [3] (setting [8]), -3%; in assay [3] (at 50.0 µM), -1.15%; in assay [4] (setting [7]), 0%; in assay [4] (setting [8]), 18%; in assay [4] (at 50.0 µM), -0.85%. In addition, the growth inhibition in assay [5] (setting [7]) is 2%; in assay [5] (setting [8]), -1%; in assay [5] (at 50.0 µM), -13.4%; in assay [6] (setting [7]), 9%; in assay [6] (setting [8]), 9%; in assay [6] (at 50.0 µM), -57.7%.
For `CC12CCC(=O)C=C1CCC1C2CCC2(C)C(c3cnc[nH]3)CCC12` (stereo not given), the growth inhibition in assay [1] (setting [7]) is 51%; in assay [1] (setting [8]), 75% (active); in assay [1] (at 50.0 µM), 77% (active); in assay [2] (setting [7]) it was 36%; in assay [2] (setting [8]) it was 46%; in assay [2] (at 50.0 µM), 30.1%. The growth inhibition was 39% in assay [3] (setting [7]); 82% (active) in assay [3] (setting [8]); 65.2% in assay [3] (at 50.0 µM); 52% in assay [4] (setting [7]); 43% in assay [4] (setting [8]); 34.9% in assay [4] (at 50.0 µM). The growth inhibition in assay [5] (setting [7]) was 53%; in assay [5] (setting [8]), 70% (active); in assay [5] (at 50.0 µM), 69.5%; in assay [6] (setting [7]), 41%; in assay [6] (setting [8]), 70% (active); in assay [6] (at 50.0 µM), 39.1%.
As to `CCc1ccccc1NC(=O)C(=O)CC(=O)c1ccc(Cl)s1`, the growth inhibition was 1% in assay [1] (setting [7]); 1% in assay [1] (setting [8]); 45.1% in assay [1] (at 50.0 µM); -2% in assay [2] (setting [7]); -40% in assay [2] (setting [8]); 2.6% in assay [2] (at 50.0 µM). Further, the growth inhibition is -1% in assay [3] (setting [7]); 2% in assay [3] (setting [8]); 6.85% in assay [3] (at 50.0 µM); -2% in assay [4] (setting [7]); 6% in assay [4] (setting [8]); 26.2% in assay [4] (at 50.0 µM). Moreover, the growth inhibition is 2% in assay [5] (setting [7]); 1% in assay [5] (setting [8]); -9.55% in assay [5] (at 50.0 µM); 0% in assay [6] (setting [7]); 5% in assay [6] (setting [8]); -0.1% in assay [6] (at 50.0 µM).
For `CN(C)c1ncnc2c1ncn2C`, the growth inhibition is 29% in assay [1] (setting [7]); 61% in assay [1] (setting [8]); 70.8% (active) in assay [1] (at 50.0 µM); 15% in assay [2] (setting [7]); 81% (active) in assay [2] (setting [8]); 61.4% in assay [2] (at 50.0 µM). Also, the growth inhibition in assay [3] (setting [7]) is 16%; in assay [3] (setting [8]) it was 53%; in assay [3] (at 50.0 µM), 59.1%; in assay [4] (setting [7]) it was -1%; in assay [4] (setting [8]), 38%; in assay [4] (at 50.0 µM), 17.4%. The growth inhibition in assay [5] (setting [7]) was 20%; in assay [5] (setting [8]) it was 98% (active); in assay [5] (at 50.0 µM) it was 38.7%; in assay [6] (setting [7]), 26%; in assay [6] (setting [8]), 72% (active); in assay [6] (at 50.0 µM) it was 61.4%.
Take `Nc1cc(S(=O)(=O)O)cc2cc(S(=O)(=O)O)c(N=Nc3ccccc3)c(O)c12`: the growth inhibition is 0% in assay [1] (setting [7]); -1% in assay [1] (setting [8]); 99.3% (active) in assay [1] (at 50.0 µM); -2% in assay [2] (setting [7]); 5% in assay [2] (setting [8]); 99.2% (active) in assay [2] (at 50.0 µM). The growth inhibition in assay [3] (setting [7]) is 0%; in assay [3] (setting [8]) it was 0%; in assay [3] (at 50.0 µM), 99.3% (active); in assay [4] (setting [7]) it was 12%; in assay [4] (setting [8]), 3%; in assay [4] (at 50.0 µM), 96.5% (active). For the same compound, the growth inhibition was -36% in assay [5] (setting [7]); 10% in assay [5] (setting [8]); 99% (active) in assay [5] (at 50.0 µM); 0% in assay [6] (setting [7]); 1% in assay [6] (setting [8]); 98.7% (active) in assay [6] (at 50.0 µM).
For `Oc1c(Cl)cccc1-c1ccccc1`, the growth inhibition was 2% in assay [1] (setting [7]); -5% in assay [1] (setting [8]); 20.1% in assay [1] (at 50.0 µM); -21% in assay [2] (setting [7]); 0% in assay [2] (setting [8]); 12.2% in assay [2] (at 50.0 µM). The growth inhibition in assay [3] (setting [7]) was 1%; in assay [3] (setting [8]) it was 10%; in assay [3] (at 50.0 µM) it was 36.9%; in assay [4] (setting [7]), 1%; in assay [4] (setting [8]), -14%; in assay [4] (at 50.0 µM), 1.9%. Besides, the growth inhibition in assay [5] (setting [7]) is 7%; in assay [5] (setting [8]), -4%; in assay [5] (at 50.0 µM), 4.45%; in assay [6] (setting [7]), -1%; in assay [6] (setting [8]), 8%; in assay [6] (at 50.0 µM) it was 67.8%.
On to `O=C(Nc1ccc(Cl)cc1Cl)OC(Cn1cncn1)c1ccc(Cl)cc1Cl` (stereo not given), for which the growth inhibition in assay [1] (setting [7]) was 71% (active); in assay [1] (setting [8]) it was 71% (active); in assay [1] (at 50.0 µM), 91.2% (active); in assay [2] (setting [7]), 67%; in assay [2] (setting [8]), 67%; in assay [2] (at 50.0 µM), 91.4% (active). In addition, the growth inhibition in assay [3] (setting [7]) is 77% (active); in assay [3] (setting [8]) it was 77% (active); in assay [3] (at 50.0 µM), 90.5% (active); in assay [4] (setting [7]) it was 66%; in assay [4] (setting [8]) it was 66%; in assay [4] (at 50.0 µM), 88.7% (active). Moreover, the growth inhibition in assay [5] (setting [7]) is 72% (active); in assay [5] (setting [8]), 72% (active); in assay [5] (at 50.0 µM), 92.5% (active); in assay [6] (setting [7]), 77% (active); in assay [6] (setting [8]), 77% (active); in assay [6] (at 50.0 µM), 90.5% (active).
Turning to `CCOc1ccccc1/C=C1\C=Nc2ccccc21`, the growth inhibition in assay [1] (setting [7]) was 6%; in assay [1] (setting [8]), -16%; in assay [1] (at 50.0 µM), 11.8%; in assay [2] (setting [7]), -16%; in assay [2] (setting [8]), 8%; in assay [2] (at 50.0 µM) it was 16.1%. The growth inhibition in assay [3] (setting [7]) is -6%; in assay [3] (setting [8]), 0%; in assay [3] (at 50.0 µM), 16.2%; in assay [4] (setting [7]) it was 25%; in assay [4] (setting [8]) it was 16%; in assay [4] (at 50.0 µM) it was 7.65%. The growth inhibition in assay [5] (setting [7]) is 8%; in assay [5] (setting [8]) it was 15%; in assay [5] (at 50.0 µM), 24.7%; in assay [6] (setting [7]), -10%; in assay [6] (setting [8]), -17%; in assay [6] (at 50.0 µM), 6.35%.
On to `O=c1cc(-c2cccc(OCc3ccccc3)c2)[nH]c2cc3c(cc12)OCO3`, for which the growth inhibition in assay [1] (setting [7]) was 19%; in assay [1] (setting [8]), 6%; in assay [1] (at 50.0 µM), 21.3%; in assay [2] (setting [7]), 16%; in assay [2] (setting [8]), 12%; in assay [2] (at 50.0 µM), -21.4%. For the same compound, the growth inhibition in assay [3] (setting [7]) is 21%; in assay [3] (setting [8]) it was 16%; in assay [3] (at 50.0 µM) it was 17.1%; in assay [4] (setting [7]), 0%; in assay [4] (setting [8]), 11%; in assay [4] (at 50.0 µM), 5.75%. The growth inhibition in assay [5] (setting [7]) was 14%; in assay [5] (setting [8]) it was 6%; in assay [5] (at 50.0 µM), 19.9%; in assay [6] (setting [7]), 22%; in assay [6] (setting [8]) it was 10%; in assay [6] (at 50.0 µM), -51.5%.
For `COc1ccc2c(Cc3cc(Cl)ccc3O)cncc2c1O`, the growth inhibition in assay [1] (setting [7]) was -1%; in assay [1] (setting [8]), 32%; in assay [1] (at 50.0 µM) it was 50.1%; in assay [2] (setting [7]), -8%; in assay [2] (setting [8]), 60%; in assay [2] (at 50.0 µM), 31.6%. For the same compound, the growth inhibition was -5% in assay [3] (setting [7]); 51% in assay [3] (setting [8]); 29.7% in assay [3] (at 50.0 µM); 3% in assay [4] (setting [7]); -4% in assay [4] (setting [8]); 40% in assay [4] (at 50.0 µM). Moreover, the growth inhibition in assay [5] (setting [7]) is -2%; in assay [5] (setting [8]), 31%; in assay [5] (at 50.0 µM), 96% (active); in assay [6] (setting [7]) it was 16%; in assay [6] (setting [8]) it was 62%; in assay [6] (at 50.0 µM), 82.3% (active).
